Source: PubChem BioAssay
For part of these data: Potency and affinity values are given separately. The list shows a part of the results. Activity calls are given as the source filed them.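 The calls were made as follows, unless noted: active = fitted half-maximal concentration within the tested dose range, moderate curve steepness, a statistically real signal drop, and little compound fluorescence or tag-binding interference; inactive = the rest.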

Experiments:
[1] = biological target: Cell division control protein 42 homolog (Homo sapiens) (UniProt P60953); test: inhibition of fluorescent GTP binding to constitutively active Cdc42 – biochemical, multiplex bead flow cytometry, Bodipy-FL-GTP, dose response (AID 1333)
Cell division control protein 42 homolog (Homo sapiens), sequence (P60953 whole entry, looked up): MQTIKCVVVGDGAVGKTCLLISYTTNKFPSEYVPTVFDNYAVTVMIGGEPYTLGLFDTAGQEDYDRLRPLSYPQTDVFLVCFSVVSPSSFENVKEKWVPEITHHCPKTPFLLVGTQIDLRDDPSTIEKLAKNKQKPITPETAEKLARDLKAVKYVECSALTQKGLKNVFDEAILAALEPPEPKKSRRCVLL

[2] = biological target: Cell division control protein 42 homolog (Homo sapiens) (UniProt P60953); test: inhibition of fluorescent GTP binding to wildtype Cdc42 – biochemical, multiplex bead flow cytometry, Bodipy-FL-GTP, dose response (AID 1334;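 active = fitted half-maximal concentration within the tested range, moderate curve steepness, significant signal drop, and little compound fluorescence or bead-linkage interference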); conditions: bead-based flow cytometry, Bodipy-FL-GTP binding to GST-Cdc42; at 100 µM (top of the series)
[3] = test system: Ras-related protein Rab-7a (dog), GTP binding; test: blockers of fluorescent GTP binding to Rab7 – biochemical, wildtype, multiplex bead flow cytometry, dose response (AID 1336; call rule not given here)
[4] = biological target: Ras-related C3 botulinum toxin substrate 1 (Homo sapiens) (UniProt P63000); test: inhibition of wildtype Rac1 nucleotide loading – biochemical, multiplex bead flow cytometry, dose response (AID 1340;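 active = dose curve with midpoint inside tested range, moderate steepness, plateau gap beyond fit error, low compound glow and bead-link interference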); conditions: GST-Rac1 beads, Bodipy-FL-GTP binding; at 100 µM (top of the series)
[5] = biological target: GTPase HRas (Homo sapiens) (UniProt P01112); test: blockade of GTP loading onto mutant Ras – biochemical, activated mutant, multiplex bead flow cytometry, dose response (AID 1341;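 active = dose-response curve with midpoint inside the tested range, moderate steepness, significant amplitude and little compound fluorescence or bead-attachment interference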;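 also: GST-tagged constitutively activated Ras mutant immobilized on beads and multiplexed with other GTPases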)
[6] = hit retest on RPL19A-GFP reporter strain – cell-based, S. cerevisiae, flow cytometry, cherry picks, mother/daughter gates, confirmation (AID 2270;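 active = GFP response below 50% of the DMSO control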); conditions: 3 h, at 10 µM, stronger effect = lower value, 100 = same GFP as DMSO wells
[7] = yeast TOR pathway reporter LAP4-GFP change – cell-based, cherry picks, flow cytometry, mother/daughter gates, confirmation (AID 2271;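 active = GFP response above 150% of the DMSO control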;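 also: ratio of sample to DMSO plate mean so 100% equals DMSO level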); conditions: S. cerevisiae LAP4-GFP strain, 3 h, at 10 µM, stronger effect = higher value
[8] = TOR pathway reporter MEP2-GFP, retest of hits – S. cerevisiae, flow cytometry GFP, cherry picks, confirmation (AID 2272;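 active = GFP response above 150% of the DMSO control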;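 also: ratio of well signal to plate DMSO mean so 100% equals DMSO level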); conditions: S. cerevisiae MEP2-GFP strain, 3 h, at 10 µM, stronger effect = higher value
[9] = yeast AGP1-GFP fluorescence change, single-dose – cell-based, flow cytometry, S. cerevisiae, cherry picks, confirmation (AID 2273;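 active = GFP response above 150% of the DMSO level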;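 also: median GFP channel fluorescence over the whole cell population gate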); conditions: S. cerevisiae AGP1-GFP strain, 3 h, at 10 µM
[10] = TOR pathway CIT2 reporter hit retest – S. cerevisiae, GFP fusion, cherry picks, mother/daughter gates, confirmation (AID 2274;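 active = GFP response above 150% of the DMSO level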); conditions: S. cerevisiae CIT2-GFP strain, flow cytometry, 3 h, at 10 µM, stronger effect = higher value
[11] = biological target: Regulator of G-protein signaling 16 (Homo sapiens) (UniProt O15492); test: small molecules altering RGS protein interactions with GNAO1 – biochemical, multiplexed beads, flow cytometry, RGS4/7/8/16/19, primary screen (AID 1504; call rule not given here;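 also: fluorescently labeled Galpha-o bound to GDP with aluminium fluoride binding biotinylated RGS beads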); conditions: multiplexed bead flow cytometry, measured here: RGS16 interaction, at 10 µM
[12] = biological target: Regulator of G-protein signaling 4 (Homo sapiens) + Guanine nucleotide-binding protein G(o) subunit alpha (Homo sapiens) (UniProt P49798+P09471); test: as above; conditions: multiplexed bead flow cytometry, at 10 µM
Regulator of G-protein signaling 4 (Homo sapiens) + Guanine nucleotide-binding protein G(o) subunit alpha (Homo sapiens), sequence (P09471 whole entry, looked up): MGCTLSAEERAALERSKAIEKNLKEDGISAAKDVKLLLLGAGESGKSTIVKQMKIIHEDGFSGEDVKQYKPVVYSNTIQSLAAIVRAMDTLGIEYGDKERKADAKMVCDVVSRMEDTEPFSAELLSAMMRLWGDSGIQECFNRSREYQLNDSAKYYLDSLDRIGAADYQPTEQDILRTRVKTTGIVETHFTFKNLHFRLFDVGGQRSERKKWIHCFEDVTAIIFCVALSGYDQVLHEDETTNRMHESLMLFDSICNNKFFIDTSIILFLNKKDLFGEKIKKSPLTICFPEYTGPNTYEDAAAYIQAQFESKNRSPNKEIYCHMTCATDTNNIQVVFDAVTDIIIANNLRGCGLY
Regulator of G-protein signaling 4 (Homo sapiens) + Guanine nucleotide-binding protein G(o) subunit alpha (Homo sapiens), sequence (P49798 whole entry, looked up): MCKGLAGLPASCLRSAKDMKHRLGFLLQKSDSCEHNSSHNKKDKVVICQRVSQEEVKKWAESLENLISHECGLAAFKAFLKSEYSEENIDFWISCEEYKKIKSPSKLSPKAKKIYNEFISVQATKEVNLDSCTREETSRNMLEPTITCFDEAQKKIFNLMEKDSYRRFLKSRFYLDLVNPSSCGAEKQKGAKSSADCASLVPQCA

[13] = biological target: Regulator of G-protein signaling 7 (Homo sapiens) (UniProt P49802); test: as above; conditions: multiplexed bead flow cytometry, measured here: RGS7 interaction, at 10 µM
[14] = biological target: Regulator of G-protein signaling 8 (Homo sapiens) (UniProt P57771); test: as above; conditions: multiplexed bead flow cytometry, measured here: RGS8 interaction, at 10 µM
[15] = interference with biotin-avidin bead interaction – biochemical, flow cytometry, bead-based, counter-screen for RGS protein interaction modulators (AID 1783;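 active = inhibition above 50%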;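 also: median green fluorescence of gated singlet beads compared with DMSO control wells; 0% = DMSO wells and 100% = complete loss of bead fluorescence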); conditions: streptavidin beads, fluorescein-biotin binding, at 10 µM, stronger effect = higher value
[16] = biological target: Guanine nucleotide-binding protein G(o) subunit alpha (Homo sapiens) (UniProt P09471); test: retest of RGS8-Galphao interaction hits – biochemical, multiplexed bead flow cytometry, single concentration, confirmation (AID 1836; in the data active = binding response below about 72% or above about 130%; inactive = in between;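 also: Galphao activated as GDP AlF4 complex before binding bead RGS8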); conditions: bead-based flow cytometry RGS8-Galphao binding, fluorescence; at 10 µM; actives lie on both sides
Guanine nucleotide-binding protein G(o) subunit alpha (Homo sapiens), sequence (P09471 whole entry, looked up): as the sequence (P09471 whole entry, looked up) above

[17] = biological target: Guanine nucleotide-binding protein G(o) subunit alpha (Homo sapiens) (UniProt P09471); test: retest of RGS7-Galphao interaction hits – biochemical, multiplexed bead flow cytometry, single concentration, confirmation (AID 1837; in the data active = response below about 75% or above about 130%; inactive = in between;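 also: fluorescent Galphao activated with GDP and aluminum fluoride binding bead-coupled RGS7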); conditions: bead-based flow cytometry RGS7-Galphao binding; at 10 µM; actives lie on both sides
[18] = biological target: Regulator of G-protein signaling 16 (Homo sapiens) + Guanine nucleotide-binding protein G(o) subunit alpha (Homo sapiens) (UniProt O15492+P09471); test: RGS16 and Galphao interaction regulators – biochemical, single concentration, multiplexed bead flow cytometry, confirmation (AID 1838; in the data active = response below about 74% or above about 130%; inactive = in between;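 also: Galphao activated as the GDP aluminium fluoride complex binding bead-coupled RGS16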); conditions: bead-based flow cytometry, at 10 µM, actives lie on both sides
Regulator of G-protein signaling 16 (Homo sapiens) + Guanine nucleotide-binding protein G(o) subunit alpha (Homo sapiens), sequence (O15492 whole entry, looked up): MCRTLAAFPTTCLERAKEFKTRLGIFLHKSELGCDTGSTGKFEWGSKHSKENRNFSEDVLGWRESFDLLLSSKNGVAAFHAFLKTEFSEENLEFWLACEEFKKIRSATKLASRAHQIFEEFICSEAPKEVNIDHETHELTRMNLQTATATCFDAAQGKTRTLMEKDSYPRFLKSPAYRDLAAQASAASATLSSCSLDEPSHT
Regulator of G-protein signaling 16 (Homo sapiens) + Guanine nucleotide-binding protein G(o) subunit alpha (Homo sapiens), sequence (P09471 whole entry, looked up): as the sequence (P09471 whole entry, looked up) above

[19] = biological target: Guanine nucleotide-binding protein G(o) subunit alpha (Homo sapiens) (UniProt P09471); test: RGS4 and Galphao interaction regulators – biochemical, single concentration, multiplexed bead flow cytometry, confirmation (AID 1840; in the data active = binding response below about 74% or above about 130%; inactive = in between); conditions: at 10 µM, actives lie on both sides
[20] = biological target: Guanine nucleotide-binding protein G(o) subunit alpha (Homo sapiens) + Regulator of G-protein signaling 19 (Homo sapiens) (UniProt P09471+P49795); test: RGS19 interaction with Gαo, hit retest – biochemical, single point, multiplexed bead flow cytometry, confirmation (AID 1841; in the data active = response below about 50% or above about 160%; inactive = in between;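 also: 100% = no compound control and 0% = blank background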); conditions: bead-based flow cytometry RGS19-Galphao binding; at 10 µM; actives lie on both sides
Guanine nucleotide-binding protein G(o) subunit alpha (Homo sapiens) + Regulator of G-protein signaling 19 (Homo sapiens), sequence (P09471 whole entry, looked up): as above
Guanine nucleotide-binding protein G(o) subunit alpha (Homo sapiens) + Regulator of G-protein signaling 19 (Homo sapiens), sequence (P49795 whole entry, looked up): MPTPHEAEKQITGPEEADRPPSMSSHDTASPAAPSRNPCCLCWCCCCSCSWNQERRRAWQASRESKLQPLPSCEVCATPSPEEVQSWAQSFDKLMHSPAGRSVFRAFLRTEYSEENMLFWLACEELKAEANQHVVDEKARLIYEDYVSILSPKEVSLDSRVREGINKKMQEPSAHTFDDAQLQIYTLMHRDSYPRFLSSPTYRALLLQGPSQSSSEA

[21] = measured here: daughter cell gate
[22] = measured here: mother cell gate
[23] = measured here: daughter cell gate response
[24] = measured here: mother cell gate response

Compound: CCOCCCn1c(N)c(C(=O)Nc2sc3c(c2C(=O)OC)CCCC3)c2nc3ccccc3nc21
- outcome [1]: inactive
- fluorescence, percent of control (lower = inhibition) [2]: 64.4%
- outcome [3]: inactive
- GTP binding signal, raw median fluorescence (lower = inhibition) (MCF (arbitrary fluorescence units)) [4]: 127
- outcome [5]: inactive

Compound: O=C(O)c1cn(Cc2ccccc2Cl)c2ccccc12
- outcome [1]: inactive
- fluorescence, percent of control (lower = inhibition) [2]: 64.9%
- outcome [3]: inactive
- GTP binding signal, raw median fluorescence (lower = inhibition) (MCF (arbitrary fluorescence units)) [4]: 34.1
- outcome [5]: inactive

Compound: O=C(O)c1cn(Cc2ccc(Cl)cc2)c2ccccc12
- outcome [1]: inactive
- fluorescence, percent of control (lower = inhibition) [2]: 76.5%
- outcome [3]: inactive
- GTP binding signal, raw median fluorescence (lower = inhibition) (MCF (arbitrary fluorescence units)) [4]: 77.6
- outcome [5]: inactive

Compound: C[C@]12CC[C@@H](O)C[C@@H]1CC[C@@H]1[C@@H]2CC[C@]2(C)[C@@H](O)CC[C@@H]12
- GFP response vs DMSO [6]: 92.2% (inactive)
- GFP response vs DMSO [6, 21]: 87.3%
- GFP response vs DMSO [6, 22]: 94.1%
- GFP response relative to DMSO [7]: 112% (inactive)
- GFP response relative to DMSO [7, 23]: 107%
- GFP response relative to DMSO [7, 24]: 119%
- GFP response vs DMSO [8]: 89.9% (inactive)
- GFP response, % of DMSO [9]: 90% (inactive)
- GFP response, % of DMSO [10]: 85.5% (inactive)
- GFP response, % of DMSO [10, 21]: 86.2%
- GFP response, % of DMSO [10, 22]: 87.8%

Compound: Cc1cc(C)cc(N2C(=O)NC(=O)/C(=C\C=C\c3ccco3)C2=O)c1
- outcome [1]: inactive
- fluorescence, percent of control (lower = inhibition) [2]: 32.8%
- outcome [3]: inactive
- GTP binding signal, raw median fluorescence (lower = inhibition) (MCF (arbitrary fluorescence units)) [4]: 206
- outcome [5]: inactive

Compound: Cc1ccc(C)c(OCCCn2cc(C(=O)O)c3ccccc32)c1
- outcome [1]: inactive
- fluorescence, percent of control (lower = inhibition) [2]: 61.7%
- outcome [3]: inactive
- GTP binding signal, raw median fluorescence (lower = inhibition) (MCF (arbitrary fluorescence units)) [4]: 36.2
- outcome [5]: inactive

Compound: Cc1ccc(-n2c(O)c(/C=N/c3ncc(Br)cc3Br)c(=O)[nH]c2=O)cc1
- outcome [1]: inactive
- fluorescence, percent of control (lower = inhibition) [2]: 49.1%
- outcome [3]: inactive
- GTP binding signal, raw median fluorescence (lower = inhibition) (MCF (arbitrary fluorescence units)) [4]: 59.9
- outcome [5]: inactive

Compound: CC(C)N(CC#CCC1(O)c2ccccc2-c2ccccc21)C(C)C
- RGS16–Galpha-o binding response [11]: 180%
- RGS4–Galpha-o binding response [12]: 106% (active)
- RGS7–Galpha-o binding response [13]: 107%
- RGS8–Galpha-o binding response [14]: 122%
- inhibition [15]: 0.7% (inactive)
- binding response (% of control) [16]: 98.5% (inactive)
- response (percent of control binding) [17]: 99.5% (inactive)
- response (% of control binding) [18]: 101% (inactive)
- binding response (% of control) [19]: 99.5% (inactive)
- response (percent of control binding) [20]: 110% (inactive)

Compound: CCN(CC)c1ccc(/C=N/c2sc3c(c2C#N)C2CCN3CC2)c(O)c1
- outcome [1]: inactive
- fluorescence, percent of control (lower = inhibition) [2]: 91.1%
- outcome [3]: inactive
- GTP binding signal, raw median fluorescence (lower = inhibition) (MCF (arbitrary fluorescence units)) [4]: 248
- outcome [5]: inactive

Compound: CCOc1ccc(C2SCC(=O)Nc3c2c(C)nn3C2CCOC(C)(C)C2)cc1 (stereo not drawn)
- outcome [1]: inactive
- fluorescence, percent of control (lower = inhibition) [2]: 96.5%
- outcome [3]: inactive
- GTP binding signal, raw median fluorescence (lower = inhibition) (MCF (arbitrary fluorescence units)) [4]: 195
- outcome [5]: inactive

Compound: Cc1ccc(C)c(OCCn2cc(C(=O)O)c3ccccc32)c1
- outcome [1]: inactive

Compound: O=C1CN=C(c2ccccc2F)c2cc(Cl)ccc2N1
- GFP response vs DMSO [6]: 99.3% (inactive)
- GFP response vs DMSO [6, 21]: 99%
- GFP response vs DMSO [6, 22]: 99.1%
- GFP response relative to DMSO [7]: 97.4% (inactive)
- GFP response relative to DMSO [7, 23]: 98.7%
- GFP response relative to DMSO [7, 24]: 98.3%
- GFP response vs DMSO [8]: 100% (inactive)
- GFP response, % of DMSO [9]: 98% (inactive)
- GFP response, % of DMSO [10]: 107% (inactive)
- GFP response, % of DMSO [10, 21]: 105%
- GFP response, % of DMSO [10, 22]: 111%

Compound: CCCCN1C(=O)/C(=C\c2ccco2)C(=O)N(CCc2ccccc2)C1=O
- outcome [1]: inactive
- fluorescence, percent of control (lower = inhibition) [2]: 77.8%
- outcome [3]: inactive
- GTP binding signal, raw median fluorescence (lower = inhibition) (MCF (arbitrary fluorescence units)) [4]: 129
- outcome [5]: inactive
